Sampled rows, rich in hits. Any-hit rate of the full collection: about 27%.
sEH act: soluble epoxide hydrolase activators, primary screen, biochemical, human sEH; Bifunctional epoxide hydrolase 2 (Homo sapiens), P34913; purified human sEH enzymatic activity, activator screen; activation, % at 2 µM; actives 0.04% (n = 91,000); in the data active = activation above about 37%
Target sequence (P34913 whole entry, looked up): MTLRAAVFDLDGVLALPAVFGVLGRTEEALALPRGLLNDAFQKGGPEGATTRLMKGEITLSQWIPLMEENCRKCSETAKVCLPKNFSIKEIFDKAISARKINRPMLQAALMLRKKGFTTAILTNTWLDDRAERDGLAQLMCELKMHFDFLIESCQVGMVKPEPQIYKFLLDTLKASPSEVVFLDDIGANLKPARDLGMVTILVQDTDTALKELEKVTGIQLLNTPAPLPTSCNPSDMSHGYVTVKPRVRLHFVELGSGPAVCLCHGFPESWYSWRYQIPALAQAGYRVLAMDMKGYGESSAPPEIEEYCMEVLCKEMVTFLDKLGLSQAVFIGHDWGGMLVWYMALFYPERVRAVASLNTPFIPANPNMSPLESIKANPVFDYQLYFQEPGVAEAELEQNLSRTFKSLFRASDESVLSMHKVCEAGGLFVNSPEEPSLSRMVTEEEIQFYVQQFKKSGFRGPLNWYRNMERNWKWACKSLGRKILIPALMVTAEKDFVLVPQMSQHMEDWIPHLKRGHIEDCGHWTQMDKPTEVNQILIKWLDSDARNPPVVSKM
CYP2C19 activ: human CYP2C19 activators, primary screen, biochemical, luminescence; recombinant CYP2C19, luciferin-H EGE luminescence; stronger effect = higher value; 0 = fully inhibited enzyme, 1 = untreated enzyme; activation factor at 5 µM; 96,000 tested, under 10 active;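 active = activation factor of at least 2 at 5 µM in the primary screen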
sEH inh: soluble epoxide hydrolase inhibitors, primary screen, biochemical, human sEH | recombinant human sEH enzymatic activity assay | inhibition, % at 2 µM | actives 0.34% (n = 91,000) | AID 707, 2007; in the data active = inhibition above about 80%
CYP2C9 inhib: blockers of cytochrome P450 2C9 activity – biochemical, luminescence, ADME assay, primary screen. P11712. CYP2C9 Supersomes, luciferin-H conversion. inhibition, % at 5 µM. actives 20% (n = 96,000). AID 777, 2007;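 active = blocking of liver enzyme CYP2C9 beyond about 50% at 5 µM, limit read from the data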
CYP2C19 inh: blockers of cytochrome P450 2C19 activity – biochemical, luminescence, ADME assay, primary screen; P33261; CYP2C19 Supersomes, luciferin-H EGE luminescence, 30 min; inhibition, % at 5 µM; actives 21% (n = 96,000);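 active = CYP2C19 inhibition above a set limit at 5 µM in the primary screen, cut at about 50% in these data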
CYP2C9 activ: human CYP2C9 activators, primary screen, biochemical, luminescence; Cytochrome P450 2C9 (Homo sapiens), P11712; recombinant CYP2C9, luciferin-H conversion; stronger effect = higher value; factor 1 = untreated enzyme, 0 = blocked; activation factor at 5 µM; actives 1.4% (n = 96,000); AID 1024, 2008;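 active = activation factor of 2 or more for CYP2C9 at a 5 µM dose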
Large screens that a line does not name were inactive.

CN(C)c1nc(N)nc(CSc2nnnn2-c2ccc(F)cc2)n1	CYP2C19 inh 76
O=C(NCCc1ccncc1)Nc1ccc(Cl)cc1	CYP2C9 inhib 96, CYP2C19 inh 97
Cc1nc2ccc(NC(=O)N3CCOCC3)cc2s1	none
CC1=C(C(=O)NCc2ccccn2)C2(CCC(C)CC2)OC1=O (stereo unspecified)	CYP2C19 inh 76.7
COc1ccc(NC(=O)CCc2c(C)nc3nc(C)nn3c2C)cc1	none
O=C(CN1CCN(S(=O)(=O)c2ccccc2)CC1)NC(=O)NC1CCCCC1	CYP2C9 inhib 74, CYP2C19 inh 55
CCCSc1cc(N2CCOCC2)nc(-c2ccccc2Cl)n1	CYP2C9 inhib 57.4
COc1cccc(-n2nnnc2SCC(=O)Nc2nc3c(s2)CCCC3)c1	none (no result: CYP2C19 activ, CYP2C9 inhib, CYP2C19 inh, CYP2C9 activ)
CCn1ccc(C(=O)Nc2ccc(Cl)cn2)n1	CYP2C19 inh 67 (no result: sEH act, sEH inh)
CCOC(=O)Cn1c(=O)oc2cc(S(=O)(=O)N3CCN(c4ccccn4)CC3)ccc21	none
Cc1ccc(-n2nc(C)c3c(-c4cccs4)c(C#N)c(N)nc32)cc1	none
CC(=O)Nc1cccc(NC(=O)c2c(-c3c(Cl)cccc3Cl)noc2C)c1	CYP2C9 inhib 86.6, CYP2C19 inh 81.8
O=C(Nc1ccccc1C(F)(F)F)c1cccnc1	none
NC(=O)C1CCN(C(=O)C2CCN(S(=O)(=O)c3ccccc3)CC2)CC1	none (no result: sEH act, sEH inh)
COc1ccccc1C(=O)NC1CCCCCCC1	none (no result: CYP2C19 activ, CYP2C9 inhib, CYP2C19 inh, CYP2C9 activ)
CC1CCc2nc3ccc(S(=O)(=O)N4CCC(C(=O)NC5CCCC5)CC4)cc3c(C(=O)O)c2C1 (stereo unspecified)	CYP2C9 inhib 59.8
O=C(Nc1ccc2snnc2c1)N1CCSCC1	none
CCCCP(=O)(CCCC)Cc1ccccc1	none
CCOC(=O)COc1ccc2c(c1)C(=O)CC(C)(C)O2	none
CCOC(=O)C1=NN(N=O)C2(CC(=O)N(c3cc(C)cc(C)c3)C2=O)C1 (stereo unspecified)	none
COC(=O)c1c(NC(=O)C2CC(=O)NN2Cc2ccccc2)sc(C)c1C (stereo unspecified)	CYP2C9 inhib 82.3, CYP2C19 inh 85.5
Cn1c(SCC(=O)NCc2ccccc2)nnc1C1CC1	none
Cc1nonc1NCn1nnc2ccccc21	none
O=C(Nc1ccc(NC(=S)NC(=O)C(c2ccccc2)c2ccccc2)cc1)c1ccccc1	none (no result: CYP2C19 activ, CYP2C9 inhib, CYP2C19 inh, CYP2C9 activ)
COC(=O)Nc1ccc(S(=O)(=O)N2c3ccccc3CCC2C)cc1 (stereo unspecified)	none (no result: sEH act, sEH inh)
O=S(=O)(Nc1ccc(F)cc1)N1CCCCCC1	CYP2C9 inhib 67.0, CYP2C19 inh 98.8
O=C(O)CNC(=O)c1ccccc1NC(=O)c1ccco1	none
O=C(CSc1ncnc2c1cnn2CCc1ccccc1)Nc1cccc(C(F)(F)F)c1	CYP2C9 inhib 98, CYP2C19 inh 78
O=C(CSc1ccc(Cl)cc1Cl)N1CCC(c2nc3ccccc3s2)CC1	CYP2C9 inhib 58.3, CYP2C19 inh 54.9
O=C(Cn1cc(C(=O)c2cccs2)c2ccccc21)NCC1CCCO1 (stereo unspecified)	CYP2C19 inh 67
Cc1ccc(C(=O)CCCn2nnc(-c3cccnc3)n2)cc1C	CYP2C9 inhib 55, CYP2C19 inh 80
O=c1c(=NNc2ccccc2Cl)c(=O)c2ccccc12	CYP2C19 inh 60.3
O=C(Cn1nnc(-c2ccccc2NC(=O)c2ccco2)n1)Nc1ccccc1	CYP2C9 inhib 92 (no result: sEH act, sEH inh)
COc1ccccc1NC(=S)NNC(=O)c1ccc(Cl)cc1Cl	none (no result: CYP2C19 activ, CYP2C9 inhib, CYP2C19 inh, CYP2C9 activ)
O=C(Nc1cccc(Cl)c1)N(CCN1CCOCC1)Cc1ccccc1F	CYP2C9 inhib 92.5
O=C(NCCc1ccccc1)c1nc2c(nnn2Cc2ccccc2Cl)c(=O)[nH]1	none (no result: CYP2C19 activ, CYP2C9 inhib, CYP2C19 inh, CYP2C9 activ)
O=C(c1ccccc1Nc1ccc(SC(F)F)cc1)N1CCCCC1	CYP2C9 inhib 53.4, CYP2C19 inh 87.9
COc1ccc(-n2c(SCC#N)nnc2-c2ccc(NS(=O)(=O)c3ccc(C)cc3)cc2)cc1	CYP2C9 inhib 94, CYP2C19 inh 90 (no result: sEH act, sEH inh)
CC(C)C(=O)Nc1ccnc(-c2cccnc2)n1	CYP2C19 inh 76
Cc1ccc(C)c(NC(=O)Cn2nc(-c3ccccc3)nc2-c2ccccc2)c1	none
CC(C)(C)C(=O)COC(=O)CNC(=O)c1ccc(Oc2ccccc2)cc1	CYP2C9 inhib 52.8
O=C(c1cc2ccccc2oc1=O)N1CCSC1c1ccco1 (stereo unspecified)	CYP2C19 inh 55.6, CYP2C9 activ 2.5
CCc1ccccc1N1CSC2=C(C#N)C(c3ccccc3F)CC(=O)N2C1 (stereo unspecified)	CYP2C9 inhib 94, CYP2C19 inh 82 (no result: sEH act, sEH inh)
Cc1cc(NC(=O)COc2ncnc3sc(C)c(C)c23)no1	none
O=C(CNS(=O)(=O)c1ccc(Br)s1)N1CCC(N2CCCCC2)CC1	none
CCOC(=O)c1cccc(NC(=O)Cn2cc3c(n2)CCC(C)C3)c1 (stereo unspecified)	CYP2C9 inhib 75.4 (no result: sEH act, sEH inh)
CC(NC(=O)c1cccs1)c1ccc2c(c1)OCO2 (stereo unspecified)	CYP2C9 inhib 75.9, CYP2C19 inh 91.9
C=CCn1cc(/C=N\NC(=O)c2cc3c(ccc4ccccc43)o2)c2ccccc21	CYP2C9 inhib 62.0
COc1cccc2sc(Nc3nnc(-c4ccccc4Cl)o3)nc12	none (no result: sEH act, sEH inh)
COc1ccc2nc(N=Nc3ccc(N(C)C)cc3)sc2c1	CYP2C19 inh 58
C=CCNC(=O)c1onc(CSc2cccc(C)c2)c1C(=O)O	CYP2C9 inhib 65
CCCn1cnc2cc(NCc3cccc(OC)c3O)ccc21	CYP2C9 inhib 58, CYP2C19 inh 86
Cc1c(C(=O)N2CCC(C)CC2)oc2ccc(S(=O)(=O)N3CCC4(CC3)OCCO4)cc12	none
CCCNC(=S)NC1CC2CCC(C1)N2Cc1ccccc1 (stereo unspecified)	none
COC(=O)C1=C(C)N(CCc2ccc(OC)c(OC)c2)C(=O)C1	CYP2C19 inh 65
O=C(Cc1ccsc1-c1ccccc1)NO	none
Cc1ccc2c(c1)NCCO2	none
CC(Cl)C(=O)Nc1ncc(C(F)(F)F)cc1Cl (stereo unspecified)	none
C#CCn1c(=NC(=O)c2ccc(Br)s2)sc2cccc(OC)c21	none
CCOc1nc(SCCOc2ccccc2)nc(N(C)C)n1	none (no result: sEH act, sEH inh)
Cc1nc2ncnn2c(N2CCN(C(=O)Cc3cccs3)CC2)c1C	none
NC(=O)c1cnn(Cc2ccc(Cl)cc2)c1N	none
CC(NC(=O)c1cc2sccc2n1C)c1ccc2c(c1)OCCO2 (stereo unspecified)	CYP2C9 inhib 81.6
CCn1c(SCC(=O)c2ccc3c(c2)OCCO3)nnc1-c1ccco1	CYP2C19 inh 96
